Source: PubChem BioAssay (several laboratories)
rCAG binder: binds r(CAG) RNA repeats; inhibition, % at 3 µM; r(CAG) RNA repeat, TO-PRO-1 dye displacement fluorescence; 1.3% of 370,000 active;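 active means inhibition above the plate cutoff, the mean of all test compounds on that plate plus 3 SD, cut at about 35% in these data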;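 further: 0% = DMSO alone and 100% = 100 µM mitoxantrone as full dye displacement; higher means more dye released from RNA so lower well fluorescence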
AHR act: human AHR activation; P35869; AID 2796; 2.5% of 320,000 active; AHR-responsive luciferase reporter cells, luminescence; activation, % at 5 µM; in the data active means activation above about 47%;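 further: 0% = vehicle wells and 100% = reference agonist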
NR3A LBD binder: modulators (binders) of human NR3A ligand-binding domain | NR3A LBD differential scanning fluorimetry, Tm shift; 0% = protein alone, 100% = glycine-bound protein | Tm shift relative to glycine control, % at 25 µM | 2.5% of 340,000 active;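 active means melting temperature shift of at least 10% of the positive control shift, at one fixed dose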
ADAM17 inh: ADAM17 inhibition, QFRET primary screen; recombinant ADAM17, EDANS/DABCYL FRET peptide cleavage; inhibition, % at 6.95 µM; 0.83% of 370,000 active; AID 720648;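 active means inhibition above the mean of compounds lying between control limits plus 3 SD, set per campaign, cut at about 8.5% in these data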;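 further: 0% = DMSO-only wells as the low control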
ADAM10 inh: inhibitors of human ADAM10 | inhibition, % at 7 µM | AID 720582 | 0.62% of 370,000 active | O14672 | recombinant ADAM10, EDANS/DABCYL FRET peptide cleavage, 3 h;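 active means inhibition above a per-campaign cutoff equal to the mean of compounds falling between control-based bounds plus 3 SD, cut at about 20% in these data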;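 further: 0% = DMSO wells while the 100% control is not disclosed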
KLK7 zymogen act: activates the human kallikrein-7 zymogen | AID 652039 | purified proKLK7, EDANS-DABCYL substrate fluorescence; 100% is mature enzyme control, 0% vehicle | 0.9% of 370,000 active | activation, % at 7 µM;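 active means activation above the mean of all tested compounds plus 3 SD, computed per campaign excluding outliers beyond control limits, cut at about 13% in these data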
rCAG binder conf: r(CAG) RNA repeat binding, confirmation. shares compounds with rCAG binder. TO-PRO-1 dye displacement fluorescence. inhibition, % at 3 µM. 70% of 4,300 active. AID 652065;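 active means inhibition above a per-plate cutoff, the mean inhibition of sample wells plus 3 SD, cut at about 35% in these data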;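 further: loss of TO-PRO-1 fluorescence as compound displaces dye from 1x1 AA loop RNA; 0% = DMSO only wells and 100% = 100 µM mitoxantrone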
DNA CAG counter: DNA CAG dye complex inhibition counter-screen; inhibition, % at 3 µM; 94% of 4,300 active; d(CAG) DNA oligo TO-PRO-1 dye displacement, fluorescence; shares compounds with rCAG binder;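 active means inhibition above its plate's cutoff, the mean test-well inhibition plus 3 SD, cut at about 4.8% in these data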;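 further: 0% = DNA dye mix with DMSO and 100% = 100 µM mitoxantrone; hits displace the dye from DNA and so lower well fluorescence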
* hit, by the source's call; i = inactive; x = no result given. Most compounds without a hit are left out; they make up all but 7% or so of the library.

SMILES	rCAG binder	AHR act	NR3A LBD binder	ADAM17 inh	ADAM10 inh	KLK7 zymogen act	rCAG binder conf	DNA CAG counter
O=C1S/C(=C\C=C\c2ccco2)C(=O)N1c1ccc(O)cc1	38*	-1	2	-1	-11	0	18	9.9*
O=S(=O)(Nc1ccccc1Cl)c1ccc(-c2ccccn2)s1	15	1	-4	-3	5	0	x	x
CCCCCCCCN1[C@@H](CC(=O)O)c2ccc(C(F)(F)F)cc2S1(=O)=O	52*	1	-13	-3	6	0	29	4
CN(C(=O)CCc1cn(C)c2ccccc12)c1ccc(Oc2cccnc2)cc1	3	x	x	0	3	0	x	x
CN(C)CCNC(=O)C(c1ccccc1)c1ccccc1	-1	-2	4	1	-2	0	x	x
C=C(C)[C@H]1CC=C(C)/C(=N/NC(=O)CNc2ccccc2OC)C1	-1	9	1	2	11	-1	x	x
O=C(CSc1nnc(-c2ccccc2)n1-c1ccc(Cl)cc1)c1ccc(Cl)cc1	6	x	x	4	4	0	x	x
COc1ccc(NC(=O)CSc2nc(O)cc(=O)[nH]2)c(OC)c1	47*	0	1	-5	0	0	4	2
CCc1oc2ccccc2c1C(=O)c1cc(Br)c(O)c(Br)c1	57*	-4	-13	3	18	1	63*	17*
COc1ccc(/C=C2\SC(=O)N(CCC(=O)Nc3ccc(S(=O)(=O)Nc4nccs4)cc3)C2=O)cc1	80*	1	11*	3	15	1	79*	45*
Cc1ccc(N2C(=O)/C(=C/c3ccco3)SC2=S)cc1	44*	6	-1	3	5	0	10	5.7*
CC(C)=CCc1c(O)cc2oc3c(CC=C(C)C)c(O)c(O)c(CC=C(C)C)c3c(=O)c2c1O	72*	8	6	0	-11	-2	67*	47*
O=C(Nc1ccncc1)c1cccc(S(=O)(=O)N2CCOCC2)c1	-2	2	1	1	-8	0	x	x
Cc1c(CCC(=O)NCCC(=O)O)c(=O)oc2c(C)c3oc4c(c3cc12)CCCC4	42*	-2	0	-45	-99	3	38*	10*
Cc1cc2c(c(=O)o1)[C@@]1(C(=O)N(C)c3ccccc31)C1=C(CC(C)(C)CC1=O)O2	1	x	x	3	-13	0	x	x
O=c1[nH]c2ccc(S(=O)(=O)N3CCN(c4ccccc4F)CC3)cc2s1	35*	2	1	1	8	0	22	5.2*
CCOC(=O)Cn1cc(CN2CCS(=O)(=O)N(Cc3ccccc3)C(C(=O)OC)C2)nn1 (stereo not given)	1	x	x	-4	-9	0	x	x
Cc1ccc([C@H]2C(C(=O)O)=CC[C@@H](c3ccc(Cl)cc3)N2S(=O)(=O)c2ccccc2C)cc1	x	0	-4	x	x	x	x	x
COc1ccc(CCNc2nc(-c3ccc(NC(C)=O)cc3)cs2)cc1OC	4	27	-6	-1	7	0	x	x
CCCCCCCC(=O)Nc1ccc(S(=O)(=O)Nc2nccs2)cc1	55*	-2	-3	2	1	0	41*	18*
COc1ccc(/C=N/NC(=S)Nc2ccccc2[N+](=O)[O-])cc1O	38*	20	1	3	14	0	24	11*
CCn1nc(C(=O)Nc2ccc(S(=O)(=O)Nc3nccs3)cc2)c2ccccc2c1=O	42*	1	-1	-2	-3	0	56*	18*
O=C(Nc1cccc(Br)c1)c1ccc2nc(N3C(=O)CCC3=O)sc2c1	44*	22	14*	-1	-4	1	27	9.7*
COc1ccccc1NC(=O)O[C@@H]1CC[C@@]23CCCN2C(=O)CCC[C@H]3C1	x	x	x	-6	-8	x	x	x
O=C(/C(=C(\[O-])c1ccccc1)[n+]1ccc2ccccc2c1)c1ccccc1	7	37	-2	-3	-6	0	x	x
